Measured values from PubChem BioAssay.

Columns and labels:
[1] = molecular target: Tumor necrosis factor receptor superfamily member 10B (Homo sapiens) (UniProt O14763); assay: viability loss of caspase-8 NB7 cells with TRAIL – with/without TRAIL, luminescence panel, confirmation (AID 651596); details: NB7 neuroblastoma + caspase-8, TRAIL sensitization, NB7 Caspase-8, with TRAIL, mean of runs, at 10 µM, stronger effect = higher value
[2] = as above; details: NB7 neuroblastoma + caspase-8, without TRAIL, NB7 Caspase-8, without TRAIL, mean of runs, at 10 µM

Sequence of Tumor necrosis factor receptor superfamily member 10B (Homo sapiens) (O14763 whole entry, looked up): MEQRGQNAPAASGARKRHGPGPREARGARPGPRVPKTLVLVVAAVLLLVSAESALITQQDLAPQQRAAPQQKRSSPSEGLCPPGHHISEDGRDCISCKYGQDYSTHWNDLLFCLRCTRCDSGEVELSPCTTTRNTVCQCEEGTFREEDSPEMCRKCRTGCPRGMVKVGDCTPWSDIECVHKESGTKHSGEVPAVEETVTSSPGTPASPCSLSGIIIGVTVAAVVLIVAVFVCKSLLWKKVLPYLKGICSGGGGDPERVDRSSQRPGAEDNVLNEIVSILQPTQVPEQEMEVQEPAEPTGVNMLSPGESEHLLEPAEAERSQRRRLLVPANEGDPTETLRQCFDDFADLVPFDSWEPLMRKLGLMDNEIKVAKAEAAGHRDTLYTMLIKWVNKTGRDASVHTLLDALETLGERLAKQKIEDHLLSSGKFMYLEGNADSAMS

Structure (SMILES) | activity [1] | activity [2]
CC(C)C[C@H](NC(=O)c1nc[nH]c1C(=O)N[C@@H](CC(C)C)C(=O)OC(C)(C)C)C(=O)OC(C)(C)C | 72.4% | 63.2%
COc1cc(/C=C2\Oc3ccc(C#Cc4ccc(O)cc4)cc3C2=O)cc(OC)c1 | 80.5% | 83.2%
CCc1nnc(NC(=O)c2nc(S(=O)(=O)Cc3cccc(C)c3)ncc2Cl)s1 | 97.6% | 90.3%
CCCCOc1ccc(-c2nc(=S)[nH][nH]2)cc1 | 67.1% | 66.6%
COc1ccc(C(=O)/C=C/Nc2cccc(O)c2)cc1 | 75.9% | 42.4%
Cc1cc(C)nc(NC(=O)/C=C/c2ccc3c(c2)OCO3)c1 | 70.2% | 75.5%
COc1ccc(C(=O)/C=C2\C(=O)Nc3ccc(Br)cc32)cc1 | 49.3% | 77.4%
O=C(c1ccncc1)N(Cc1cc2ccccc2[nH]c1=O)C1CCCCC1 | 72.5% | 78.4%
O=C(N/N=C/c1ccc([N+](=O)[O-])o1)c1cc(-c2ccc(-c3ccccc3)cc2)nc2ccccc12 | 85.8% | 89.3%
c1ccc2nc(-c3nc4ccccc4o3)ccc2c1 | 79.6% | 76%
CCCc1ccc(C(=O)NC(=O)c2ccccc2O)cc1 | 78.6% | 75.5%
CCOc1cc(CNCCc2ccc(S(N)(=O)=O)cc2)ccc1OCc1ccc(Cl)cc1 | 65.4% | 84.1%
C=CCNc1nc(NCc2ccc(NC(C)=O)cc2)c2sc(-c3ccccc3)cc2n1 | 46.1% | 43.1%
O=C(Cc1ccsc1-c1ccccc1)NO | 73.4% | 72.3%
COc1cccc(C(=O)Cn2c(=N)n(C)c3ccccc32)c1 | 65.8% | 66.2%
